From PubChem BioAssay AID1159580 (chemical genetic matrix, 2015)
Among all 5,500 compounds or so, about 2,000 (36%) were called active. Not shown: some 18% with an inconclusive outcome. No stated cut-off is given here; in the data, active means normalized growth mostly below about 0.91 (no sharp cut-off); inconclusive means no clear call, values can overlap the other calls; inactive means mostly above about 0.92. The list shows a part of the results.

Assay: chemical genetic growth profiling, strain panel (AID 1159580);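 further: tested at 20 µM; growth read once vehicle control cultures reached saturation at 30 °C; 1 = growth at the plate median or of vehicle wells; lower values mean less growth of the strain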
Settings: growth OD

Measured: normalized growth

COc1cc2c(cc1/C=C/C(=O)c1cc(OC)c(OC)cc1OC)OCO2
inactive: S. cerevisiae deletion strains, locus YBR021W, strain FUR4, hits give low values 1.14 | S. cerevisiae deletion strains, locus YBR229C, strain ROT2, hits give low values 0.968 | S. cerevisiae deletion strains, locus YCL029C, strain bik1, hits give low values 1.02 | S. cerevisiae deletion strains, locus YDL035C, strain GPR1, hits give low values 1 | S. cerevisiae deletion strains, locus YDL074C, strain BRE1, hits give low values 1.05 | S. cerevisiae deletion strains, locus YDL101C, strain DUN1, hits give low values 0.994 | S. cerevisiae deletion strains, locus YDL134C, strain PPH21, hits give low values 1.01 | S. cerevisiae deletion strains, locus YDL185W, strain tfp1, hits give low values 1 | S. cerevisiae deletion strains, locus YDL192W, strain arf1, hits give low values 1.01 | S. cerevisiae deletion strains, locus YDR101C, strain arx1, hits give low values 0.998 | S. cerevisiae deletion strains, locus YDR150W, strain NUM1, hits give low values 1.02 | S. cerevisiae deletion strains, locus YDR162C, strain NBP2, hits give low values 0.974 | S. cerevisiae deletion strains, locus YDR318W, strain mcm21, hits give low values 1.01 | S. cerevisiae deletion strains, locus YDR388W, hits give low values 1.02 | S. cerevisiae deletion strains, locus YDR502C, strain sam2, hits give low values 1.02 | S. cerevisiae deletion strains, locus YEL061C, strain CIN8, hits give low values 1 | S. cerevisiae deletion strains, locus YER110C, hits give low values 1.02 | S. cerevisiae deletion strains, locus YER155C, strain BEM2, hits give low values 1.02 | S. cerevisiae deletion strains, locus YER167W, strain BCK2, hits give low values 1.03 | S. cerevisiae deletion strains, locus YGL078C, strain dbp3, hits give low values 0.997 | S. cerevisiae deletion strains, locus YGL086W, strain mad1, hits give low values 1.01 | S. cerevisiae deletion strains, locus YGL248W, strain PDE1, hits give low values 0.996 | S. cerevisiae deletion strains, locus YGR135W, strain pre9, hits give low values 1.01 | S. cerevisiae deletion strains, locus YGR229C, strain SMI1, hits give low values 1.01 | S. cerevisiae deletion strains, locus YGR252W, strain gcn5, hits give low values 1.08 | S. cerevisiae deletion strains, locus YHR030C, strain SLT2, hits give low values 1.02 | S. cerevisiae deletion strains, locus YHR079C, strain IRE1 (second series), hits give low values 1 | S. cerevisiae deletion strains, locus YHR094C, strain hxt1, hits give low values 1.01 | S. cerevisiae deletion strains, locus YHR129C, strain ARP1, hits give low values 1.02 | S. cerevisiae deletion strains, locus YHR200W, strain rpn10, hits give low values 1.02 | S. cerevisiae deletion strains, locus YIL066C, strain RNR3, hits give low values 1.01 | S. cerevisiae deletion strains, locus YIL073C, strain SPO22, hits give low values 1.06 | S. cerevisiae deletion strains, locus YIL125W, strain kgd1, hits give low values 1.03 | S. cerevisiae deletion strains, locus YIR030C, strain dcg1, hits give low values 1.01 | S. cerevisiae deletion strains, locus YJL095W, strain BCK1, hits give low values 1 | S. cerevisiae deletion strains, locus YJL134W, strain LCB3, hits give low values 1.01 | S. cerevisiae deletion strains, locus YJL168C, strain set2, hits give low values 1.01 | S. cerevisiae deletion strains, locus YJL187C, strain SWE1 (second series), hits give low values 1 | S. cerevisiae deletion strains, locus YJR043C, strain POL32, hits give low values 1.02 | S. cerevisiae deletion strains, locus YKL009W, strain mrt4, hits give low values 1.02 | S. cerevisiae deletion strains, locus YKL068W, hits give low values 1 | S. cerevisiae deletion strains, locus YKL085W, strain MDH1 (second series), hits give low values 1 | S. cerevisiae deletion strains, locus YKL085W, strain MDH1, hits give low values 1 | S. cerevisiae deletion strains, locus YKL190W, strain CNB1, hits give low values 0.994 | S. cerevisiae deletion strains, locus YKR001C, strain vps1, hits give low values 1.02 | S. cerevisiae deletion strains, locus YLR039C, strain RIC1, hits give low values 0.994 | S. cerevisiae deletion strains, locus YLR058C, strain SHM2, hits give low values 0.998 | S. cerevisiae deletion strains, locus YLR102C, strain apc9, hits give low values 1.02 | S. cerevisiae deletion strains, locus YLR262C, strain YPT6, hits give low values 1.01 | S. cerevisiae deletion strains, locus YLR268W, strain sec22, hits give low values 1.02 | S. cerevisiae deletion strains, locus YLR330W, strain CHS5, hits give low values 1.02 | S. cerevisiae deletion strains, locus YLR342W, strain FKS1 (second series), hits give low values 1.06 | S. cerevisiae deletion strains, locus YLR371W, strain rom2, hits give low values 1.02 | S. cerevisiae deletion strains, locus YLR418C, strain cdc73, hits give low values 1.04 | S. cerevisiae deletion strains, locus YML016C, strain PPZ1, hits give low values 1.01 | S. cerevisiae deletion strains, locus YML032C, strain rad52, hits give low values 1.02 | S. cerevisiae deletion strains, locus YML124C, strain tub3, hits give low values 0.995 | S. cerevisiae deletion strains, locus YMR078C, strain ctf18, hits give low values 1.03 | S. cerevisiae deletion strains, locus YMR223W, strain ubp8, hits give low values 1.01 | S. cerevisiae deletion strains, locus YMR263W, strain SAP30, hits give low values 1 | S. cerevisiae deletion strains, locus YMR307W, strain GAS1, hits give low values 1.21 | S. cerevisiae deletion strains, locus YNL067W, strain RPL9B, hits give low values 0.998 | S. cerevisiae deletion strains, locus YNL128W, strain TEP1, hits give low values 0.996 | S. cerevisiae deletion strains, locus YNL153C, strain GIM3, hits give low values 0.983 | S. cerevisiae deletion strains, locus YNL233W, strain BNI4, hits give low values 1.02 | S. cerevisiae deletion strains, locus YNL250W, strain rad50, hits give low values 1.01 | S. cerevisiae deletion strains, locus YNL271C, strain bni1, hits give low values 1.01 | S. cerevisiae deletion strains, locus YNL298W, strain CLA4, hits give low values 1.02 | S. cerevisiae deletion strains, locus YNL307C, strain MCK1, hits give low values 1.03 | S. cerevisiae deletion strains, locus YNL322C, strain KRE1, hits give low values 1.01 | S. cerevisiae deletion strains, locus YNR052C, strain pop2, hits give low values 1.01 | S. cerevisiae deletion strains, locus YOL006C, strain TOP1, hits give low values 1.27 | S. cerevisiae deletion strains, locus YOL012C, strain htz1 1.18 | S. cerevisiae deletion strains, locus YOL147C, strain pex11, hits give low values 1.01 | S. cerevisiae deletion strains, locus YOR061W, strain CKA2, hits give low values 0.975 | S. cerevisiae deletion strains, locus YOR069W, strain VPS5, hits give low values 1.01 | S. cerevisiae deletion strains, locus YOR136W, strain idh2, hits give low values 1.02 | S. cerevisiae deletion strains, locus YOR144C, strain elg1, hits give low values 1 | S. cerevisiae deletion strains, locus YOR184W, strain ser1, hits give low values 0.993 | S. cerevisiae deletion strains, locus YOR316C, strain cot1, hits give low values 1.04 | S. cerevisiae deletion strains, locus YPL055C, strain LGE1, hits give low values 1.05 | S. cerevisiae deletion strains, locus YPR119W, strain clb2, hits give low values 1.01 | S. cerevisiae deletion strains, locus YPR141C, strain kar3, hits give low values 1.01 | S. cerevisiae deletion strains, locus YPR163C, strain tif3, hits give low values 1.01 | S. cerevisiae deletion strains, locus YPR167C, strain met16, hits give low values 1.01 | S. cerevisiae deletion strains, strain wtn01, hits give low values 1.01 | S. cerevisiae strains, strain wild type, hits give low values 1.01
